Rows were chosen to be rich in hits. Some 19% of all compounds tested hit in one or more screens of this group.
TDP1 cell noCPT: qHTS for Inhibitors of human tyrosyl-DNA phosphodiesterase 1 (TDP1): qHTS in cells in absence of CPT; DT40 Tdp1-/- hTDP1 cells, no CPT, ATP luminescence, 48 h; Potency, µM (top dose mostly 46.2 µM), usual class: inhibitors; 420,000 compounds, 15% hits; AID 686978, 2013; further: nearly all actives have a fitted effect of over 55% in size
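Camptothecin absent (DMSO only). Human TDP1-complemented DT40 knockout cells, 400 cells/well, 37 °C for minimum 48 hr; ATP measured via CellTiter-Glo, 30 min dark incubation, luminescence.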
TDP1 cell CPT: qHTS for Inhibitors of human tyrosyl-DNA phosphodiesterase 1 (TDP1): qHTS in cells in presence of CPT; chicken DT40 Tdp1-/-;hTDP1 cells + 20 nM CPT, ATP luminescence, 48 h; Potency, µM (series often up to 46.2 µM), actives largely listed as inhibitors; 420,000 compounds, 12% hits; AID 686979, 2013; further: nearly all actives have a fitted effect of over 55% in size
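Cell growth measured by CellTiter-Glo luminescence after a minimum 48 h, 37 C compound exposure with 20 nM CPT in Tdp1-knockout DT40 cells stably expressing hTDP1, seeded 400/well; qHTS titration format.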
IL1B secr inh: qHTS for Inhibitors of Inflammasome Signaling: IL-1-beta AlphaLISA Primary Screen | THP-1 LPS/ATP IL-1B secretion, AlphaLISA, 16 h; stronger effect = lower value | activity change, % at 57.5 µM | 360,000 compounds, 4.7% hits | AID 743279, 2014; in the data active means activity change below about -50%; inconclusive means mostly about -30% to -49%
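THP-1 cells pretreated 1 hr with compounds (up to 57.5 uM final), then stimulated with LPS (250 ng/mL final) plus ATP (1.25 mM final); secreted IL-1B measured by AlphaLISA after 16 hr, decreased signal indicating inhibition.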
HT1080NT lethal: qHTS for induction of synthetic lethality in tumor cells producing 2HG: qHTS for the HT-1080-NT fibrosarcoma cell line; HT-1080-NT fibrosarcoma viability, CellTiter-Glo ATP luminescence, 48 h; Potency, µM (series often up to 46.1 µM), usual class: cytotoxic; 360,000 compounds, 1.6% hits;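 further: NT is the 2HG producing partner of a matched IDH1 knockdown line; nearly all actives have a fitted effect of over 55% in size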
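Viability by CellTiter-Glo luminescence after 48 h compound exposure at 37C of HT-1080-NT cells (750/well, RPMI, 5% FBS). % activity scaled between DMSO wells and medium-only wells, then curve-fitted and categorized by curve class.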
HT1080 IDH1KD tx: qHTS for induction of synthetic lethality in tumor cells producing 2HG: qHTS for the HT-1080-IDH1KD cell line; HT-1080 IDH1 knockdown viability, ATP luminescence, 48 h; Potency, µM (doses to about 46.1 µM), actives largely listed as cytotoxic; 360,000 compounds, 2% hits
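Using the IDH1-knockdown HT-1080 line run in the same batch and compound series as the NT line, viability after 48 h at 37 °C was determined by CellTiter-Glo luminescence and expressed as % activity.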
Numbers stand for hits; . = inactive; ? = inconclusive; / = no result given; [ ] = another dose, or the depositor's remark. Unless noted, the call rests on the fitted dose curve; in most records, active means well fitted curve in the direction sought with a large enough effect; inconclusive means small, poorly fitted or top-dose-only effect, or another doubt; inactive means no such curve, though single readings can be large; an effect the other way counts as inactive or inconclusive.

SMILES	TDP1 cell noCPT	TDP1 cell CPT	IL1B secr inh	HT1080NT lethal	HT1080 IDH1KD tx
Fc1ccc(-c2csc3[n+]2CCS3)cc1	.	.	.	.	.
O=C(NCC1CC1)C1Cc2c(-c3cccc(F)c3)ccnc2O1 (configuration not stated)	?	.	.	?	.
O=C(Nc1c(-c2ccc(Cl)cc2)[nH][nH]c1=O)c1ccc(Br)cc1	.	.	.	.	.
COc1ccc(CNc2ncnc3ccc(-c4cccc(NS(C)(=O)=O)c4)cc23)c(OC)c1	15µM	18µM	/	/	/
CNC1C(O)C(O[C@H]2C(O)[C@@H](OC3OC(CN)=CCC3N)[C@H](N)C[C@@H]2N)OC[C@]1(C)O (some centres not stated)	.	.	/	/	/
CC(=O)N1CCN(S(=O)(=O)c2cccc(C(=O)Nc3ccc(F)c(F)c3)c2)CC1	?	?	.	.	.
Cc1cc(NC(=O)COc2ccc3oc4ccccc4c3c2)no1	21µM	?	.	.	.
NC(=O)CSc1nc2ccccc2nc1SCC(N)=O	.	.	.	.	.
CCCc1ccc(-c2cc(C(=O)N3CCN(c4ccccn4)CC3)c3ccccc3n2)cc1	18µM	?	.	.	?
Cc1ccc(CC(=O)c2ccc(Cl)cc2)cc1	.	.	.	.	.
CC(C)NC(=O)N1CCCC2(CCN(S(=O)(=O)c3ccccc3)CC2)C1	.	.	/	/	/
Cc1cc(SCC(=O)NN)c2cc(Br)ccc2n1	?	?	-92.4	?	.
Cc1ccc(OCCCCn2c(CCNC(=O)C3CCCCC3)nc3ccccc32)cc1	16µM	?	/	/	/
Cc1ccc(C(=O)Nc2nc(-c3ccc4c(c3)OCCO4)cs2)o1	?	?	.	.	.
COc1ccc(NC(=O)c2cc(S(=O)(=O)N3CCOCC3)cn2C)cc1Cl	.	?	.	.	.
CC(C)(CCc1ccccn1)C(=O)C(CCc1ccccn1)CCc1ccccn1	?	?	-55.3	.	.
O=C1OCCN1C(=O)[C@H]1[C@H](c2ccc(Cl)cc2)C(c2ccc(F)cc2)=NN1c1ccc(Br)cc1	?	?	.	.	?
Cn1nc(C(F)(F)F)c(-c2cccc(C(F)(F)F)c2)c1NC(=O)Nc1ccc(F)cc1	15µM	16µM	.	.	.
CCC(C)(C)n1nnnc1C(c1ccc(C)cc1)N1CCN(Cc2ccc3c(c2)OCO3)CC1 (configuration not stated)	?	.	-53	.	.
O=C(/C=C/c1ccc(F)cc1)NC(Cc1c[nH]c2ccccc12)C(=O)O (configuration not stated)	.	.	.	.	?
Cc1ccc(NC(=S)Nc2cccc3ccccc23)cc1	.	.	.	.	.
NC(=O)CSc1nc(C23CC4CC(CC(C4)C2)C3)nc2ccccc12	26µM	?	?	.	.
CSCC[C@H](NC(=O)c1ccco1)c1nnc2ccccn12	.	.	.	.	.
O=C(CSc1nnc(-c2cccs2)n1-c1ccccc1)N1CCOCC1	.	.	.	.	.
O=C(c1ccccc1)N1N=C(c2ccco2)CC1c1cccs1 (configuration not stated)	21µM	?	.	.	.
SMILES	TDP1 cell noCPT	TDP1 cell CPT	IL1B secr inh	HT1080NT lethal	HT1080 IDH1KD tx
CCCCN(C=O)c1c(CC)nc2ccc(C(=O)Nc3cc(-c4ccccc4)ccc3OC)cn12	16µM	?	-70	?	?
Clc1cccc(-c2nc3ccc(Br)cn3c2Cc2ccsc2)c1	?	.	.	.	.
CCOC(=O)c1c(NC(=O)c2ccc(N3C(=O)C4C5C=CC(C5)C4C3=O)cc2)sc2c1CCCC2 (configuration not stated)	23.1µM	?	.	.	.
CC(C)(C)c1ccc(C(=O)Nc2ccc(C=C(C#N)C#N)cc2)cc1	11.6µM	16.4µM	.	?	?
O=C(NC(c1ccccc1)c1ccc2ccccc2n1)C1CCN(Cc2cccc(C(F)(F)F)c2)CC1 (configuration not stated)	6.5µM	7.3µM	?	?	15µM
CCc1nc2ccc(C(=O)NCc3ccccc3OC)cn2c1N(CC)Cc1cccc(Br)c1	?	26µM	.	?	?
COc1ccc(O)c(/C=N/NC(=O)CCC(=O)Nc2ccc(C)cc2)c1	20.6µM	?	.	.	.
O=C(N/N=C/c1cccc(O)c1)c1ccc2c(c1)OCCO2	.	.	.	.	.
CCN(Cc1nc2cc(Cl)ccc2c(=O)[nH]1)C(=O)c1ccc(C)c(NC(=O)c2ccco2)c1	.	.	.	.	.
CCn1nc(C(=O)Nc2ccccc2N2CCCC2)c2ccccc2c1=O	?	?	-62.3	.	.
CCN(CC)CCNC(=O)c1ccc(NC(=O)c2ccc(COc3ccccc3)cc2)cc1	.	23.1µM	.	.	?
Cc1sc(NC(=O)CCl)c(C(=O)c2ccccc2)c1C	9.2µM	18µM	-98	?	?
Cc1ccc(NC2(C#N)C(=O)Nc3ccccc32)cc1C (configuration not stated)	.	.	.	?	.
CC1CCN(c2ccc3c(c2)S(=O)(=O)c2cccc(C(=O)NC[C@@H]4CCCO4)c2C3=O)CC1	?	13µM	.	.	.
CCOc1ccc(Nc2nc(NCC3CCCO3)c3ccccc3n2)cc1 (configuration not stated)	2.91µM	25.9µM	-98.3	18.4µM	?
Cc1ncsc1CCSc1nc2ccccc2c(=O)n1C	23.1µM	?	.	.	.
Cc1cccc2cc(CN(CC3CCCO3)C(=O)c3ccccc3F)c(N(C)C)nc12 (configuration not stated)	.	.[9.04 µM]	/	/	/
Cc1noc(C)c1NC(=O)N(C)C[C@H]1Oc2c(NC(=O)C3CCCCC3)cccc2C(=O)N([C@H](C)CO)C[C@@H]1C	.	.	.	.	.
S=c1nc(C2CC2)[nH]c2ccccc12	?	?	.	.	.
O=S(=O)(c1ccccc1)N1CCN(C(=S)NCc2ccccc2)CC1	?	.	.	.	.
CCOC(=O)c1c(NC(=O)CSc2nnc(-c3ccco3)o2)sc(C)c1C	.	.	.	.	.
